Assay [1] can be described thus: antimalarial activity against Dd2 strain (AID 2302;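 active = growth inhibition above 50% at the single 2 µM test dose, taken to imply half-maximal potency below 2 µM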;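 note: 0% = DMSO untreated growth and 100% = chloroquine plus artemisinin killed control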). Particulars: P. falciparum Dd2 in RBCs, LDH growth readout, 72 h; at 2 µM; stronger effect = higher value.
The nature of assay [2]: HepG2 cytotoxicity, primary screen, cytotoxicity control for P. falciparum antimalarial project, cell-based, ATP luminescence (AID 2303;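 active = inhibition above 50%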;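 note: 0% = DMSO wells and 100% = digitonin-killed cells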). As to conditions: HepG2 viability, 24-48 h, at 10 µM, stronger effect = higher value.
The target in assay [3] is L-lactate dehydrogenase (Plasmodium falciparum (isolate CDC / Honduras)) (UniProt Q27743). Put plainly: PfLDH activity inhibition – cell lysate, 3D7 strain, counter-screen for P. falciparum growth inhibition project (AID 2304).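 Note: 0% = vehicle and 100% = reference inhibitor.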 Particulars: P. falciparum 3D7 crude extract, LDH APAD/NBT absorbance; at 2 µM; stronger effect = higher value. A general note: A counterscreen serves to expose hits that act by an unwanted route or on another target.

Assay [4] can be described thus: inhibition of 3D7 malaria parasite growth – strain 3D7 (AID 2306).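 Note: 0% = DMSO wells and 100% = chloroquine plus artemisinin control wells.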 Particulars: P. falciparum 3D7 erythrocytic growth, LDH absorbance, 72 h; at 2 µM; stronger effect = higher value.
Assay [5] deals with Calcium-dependent protein kinase 1 (Plasmodium falciparum (isolate 3D7)) (UniProt P62344). In words: PfCDPK1 kinase inhibitors, biochemical, TCAMS library (AID 1159585; cut-off not given, nearly all actives have IC50 up to about 0.98 µM;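 note: inhibitors leave more ATP so luminescence rises with inhibition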). Particulars: recombinant PfCDPK1, Kinase-Glo ATP depletion luminescence.
In assay [6] the target is Plasmodium falciparum protein kinase 6 (PK6, PF3D7_1337100) (UniProt Q8IDW1). Put plainly: PfPK6 kinase inhibitors, biochemical, TCAMS library (AID 1159586). As to conditions: recombinant PfPK6, Kinase-Glo ATP depletion luminescence.
The target of assay [7] is Protein kinase 7 (PK7), Plasmodium falciparum 3D7 (PF3D7_0213400) (UniProt Q7YTF7). In words: inhibition of Plasmodium PK7 catalytic activity – biochemical, TCAMS antimalarial set, Kinase-Glo luminescence (AID 1159587). As to conditions: recombinant PfPK7, Kinase-Glo ATP depletion luminescence.
The target in assay [8] is Calcium-dependent protein kinase 4 (Plasmodium falciparum (isolate 3D7)) (UniProt Q8IBS5). In words: PfCDPK4 kinase inhibitors, biochemical, TCAMS library (AID 1159588; cut-off not given, nearly all actives have IC50 up to about 0.91 µM). Particulars: recombinant PfCDPK4, Kinase-Glo ATP depletion luminescence. On the technique in general: In Kinase-Glo more light means more ATP remaining.

From PubChem BioAssay come the findings set out here.

Values without a mark were called inactive. For part of these data: Measured potencies and affinities stand elsewhere. Active and inactive are the calls of the source. Unless noted, the rule behind the calls is not given here.

Chain of Protein kinase 7 (PK7), Plasmodium falciparum 3D7 (PF3D7_0213400) (Q7YTF7 1-343): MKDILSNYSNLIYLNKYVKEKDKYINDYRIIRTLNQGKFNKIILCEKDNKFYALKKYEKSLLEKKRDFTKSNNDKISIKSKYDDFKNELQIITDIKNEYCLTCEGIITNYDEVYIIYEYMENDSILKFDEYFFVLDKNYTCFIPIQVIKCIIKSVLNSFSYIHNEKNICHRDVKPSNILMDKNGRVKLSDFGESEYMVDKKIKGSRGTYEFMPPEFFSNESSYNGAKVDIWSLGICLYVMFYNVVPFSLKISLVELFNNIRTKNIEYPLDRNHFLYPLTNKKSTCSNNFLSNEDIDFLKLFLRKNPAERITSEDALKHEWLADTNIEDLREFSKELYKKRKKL
Chain of Calcium-dependent protein kinase 4 (Plasmodium falciparum (isolate 3D7)) (Q8IBS5 whole entry, looked up): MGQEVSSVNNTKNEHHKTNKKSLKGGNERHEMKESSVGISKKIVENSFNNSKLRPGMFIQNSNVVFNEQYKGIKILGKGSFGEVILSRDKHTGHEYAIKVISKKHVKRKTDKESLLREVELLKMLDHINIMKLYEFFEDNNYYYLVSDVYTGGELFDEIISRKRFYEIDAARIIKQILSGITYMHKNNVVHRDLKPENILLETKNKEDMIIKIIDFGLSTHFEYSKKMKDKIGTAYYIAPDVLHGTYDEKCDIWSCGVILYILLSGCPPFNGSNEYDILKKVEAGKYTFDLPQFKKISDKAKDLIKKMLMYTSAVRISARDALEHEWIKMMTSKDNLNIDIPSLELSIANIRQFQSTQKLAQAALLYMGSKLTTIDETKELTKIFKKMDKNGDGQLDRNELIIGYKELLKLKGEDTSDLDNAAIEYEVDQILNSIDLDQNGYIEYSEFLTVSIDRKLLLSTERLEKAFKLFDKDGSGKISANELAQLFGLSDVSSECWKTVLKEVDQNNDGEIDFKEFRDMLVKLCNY
Chain of Calcium-dependent protein kinase 1 (Plasmodium falciparum (isolate 3D7)) (P62344 whole entry, looked up): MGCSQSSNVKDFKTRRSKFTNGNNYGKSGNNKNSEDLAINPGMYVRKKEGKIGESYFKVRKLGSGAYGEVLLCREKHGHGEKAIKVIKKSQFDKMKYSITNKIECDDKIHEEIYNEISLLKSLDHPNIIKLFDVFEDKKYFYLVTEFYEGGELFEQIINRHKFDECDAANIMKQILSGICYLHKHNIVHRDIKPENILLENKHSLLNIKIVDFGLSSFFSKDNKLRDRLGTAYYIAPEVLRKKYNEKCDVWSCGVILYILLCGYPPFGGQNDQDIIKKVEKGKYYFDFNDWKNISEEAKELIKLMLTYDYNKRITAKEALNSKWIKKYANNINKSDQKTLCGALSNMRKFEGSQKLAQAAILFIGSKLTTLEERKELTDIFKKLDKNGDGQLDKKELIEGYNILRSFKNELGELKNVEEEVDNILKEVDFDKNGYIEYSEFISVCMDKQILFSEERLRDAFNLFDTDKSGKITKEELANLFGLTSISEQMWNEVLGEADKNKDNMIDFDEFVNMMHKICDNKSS
Chain of Plasmodium falciparum protein kinase 6 (PK6, PF3D7_1337100) (Q8IDW1 1-305): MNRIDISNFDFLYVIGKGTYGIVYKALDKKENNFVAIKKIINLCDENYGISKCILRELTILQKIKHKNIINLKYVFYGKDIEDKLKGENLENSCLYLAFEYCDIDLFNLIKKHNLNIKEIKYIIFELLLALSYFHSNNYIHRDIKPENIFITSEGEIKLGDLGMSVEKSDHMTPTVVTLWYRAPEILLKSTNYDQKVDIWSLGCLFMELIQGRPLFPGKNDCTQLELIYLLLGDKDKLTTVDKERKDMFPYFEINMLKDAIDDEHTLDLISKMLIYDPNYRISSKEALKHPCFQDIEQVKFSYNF
Chain of L-lactate dehydrogenase (Plasmodium falciparum (isolate CDC / Honduras)) (Q27743 whole entry, looked up): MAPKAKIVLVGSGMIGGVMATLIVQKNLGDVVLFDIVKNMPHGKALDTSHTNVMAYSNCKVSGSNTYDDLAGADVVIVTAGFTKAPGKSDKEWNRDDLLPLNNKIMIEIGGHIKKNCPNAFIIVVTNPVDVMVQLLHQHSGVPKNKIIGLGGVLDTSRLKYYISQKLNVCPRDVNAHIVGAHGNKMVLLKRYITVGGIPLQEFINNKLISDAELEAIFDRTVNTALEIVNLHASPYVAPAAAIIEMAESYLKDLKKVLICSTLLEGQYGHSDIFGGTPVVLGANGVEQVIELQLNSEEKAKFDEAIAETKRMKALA

For orientation: inhibition means the drop in the measured response relative to a control, in per cent. For `CN1CCN=C1c1ccc(NC(=O)Nc2ccc(C3=NCCN3C)cc2)cc1`, the values for the growth inhibition in assay [1] and in assay [4] were 69% (active) and 85% (active), respectively. Further, the inhibition is 7% in assay [2] and -1% in assay [3]. In addition, the result in assay [5], in assay [6], in assay [7] and in assay [8] was inactive.
Turning to `Cn1nccc1C(=O)NCCNCc1cccc(-c2csc(-c3nc4ccccc4[nH]3)c2)c1`, the growth inhibition in assay [1] was 2%; in assay [4], 101% (active). Moreover, the inhibition in assay [2] was 30%; in assay [3], 0%. Further, the result in assay [5], in assay [6], in assay [7] and in assay [8] was inactive.
Take `O=C(Cn1c(CCc2cccc(F)c2F)cc(=O)c2ccccc21)N(CCN1CCCC1)Cc1ccc(-c2ccc(C(F)(F)F)cc2)cc1`: the growth inhibition in assay [1] is 57% (active); in assay [4], 99% (active). The results for the inhibition in assay [2] and in assay [3] were 89% (active) and -2%, respectively. In addition, the result in assay [5], in assay [6], in assay [7] and in assay [8] was inactive.
For the compound `O=C(C=Cc1ccc(Cl)c(Cl)c1)NC1CCN(CCc2ccccc2)CC1`, the values for the growth inhibition in assay [1] and in assay [4] were 13% and 97% (active), respectively. Further, the inhibition was 6% in assay [2] and -8% in assay [3]. Moreover, the result in assay [5], in assay [6], in assay [7] and in assay [8] was inactive.
With `Cn1c(Nc2cc(C(C)(C)C)on2)nc2cc(Nc3ccnc(Nc4ccc(CS(C)(=O)=O)cc4)n3)ccc21`, the growth inhibition in assay [1] was 68% (active); in assay [4], 101% (active). In addition, the inhibition in assay [2] is 37%; in assay [3] it was -1%. Besides, the outcome in assay [5], in assay [6], in assay [7] and in assay [8] was inactive.
As for `COc1cc(F)c2ncc(Cl)c(C(O)CN3CCC(NC(=O)c4ccc5c(c4)NC(=O)CS5)CC3)c2c1` (stereo not drawn), the growth inhibition in assay [1] is 68% (active); in assay [4], 98% (active). Besides, the inhibition in assay [2] is 15%; in assay [3], 1%. Besides, the result in assay [5], in assay [6], in assay [7] and in assay [8] was inactive.
With `Cc1cccc2[nH]c(-c3cccc(-c4cccc(C(=O)N5CCCCC5CN5CCC(O)C5)c4)c3)nc12` (stereo not drawn), the results for the growth inhibition in assay [1] and in assay [4] were 71% (active) and 89% (active), respectively. In addition, the inhibition in assay [2] was 19%; in assay [3], -5%. The result in assay [5], in assay [6], in assay [7] and in assay [8] was inactive.
On to `O=C(Nc1cccc(CN2CCCN(Cc3ccc(F)cc3)CC2)c1)c1ccc(Cl)c(Cl)c1`, for which the figures for the growth inhibition in assay [1] and in assay [4] were 17% and 95% (active), respectively. The results for the inhibition in assay [2] and in assay [3] were 27% and 7%, respectively. Moreover, the outcome in assay [5], in assay [6], in assay [7] and in assay [8] was inactive.
Regarding `COc1ccc2nccc([C@@H](O)CN3CCC(NCc4cc5ccccn5n4)CC3)c2c1`, the results for the growth inhibition in assay [1] and in assay [4] were 18% and 99% (active), respectively. The inhibition was 7% in assay [2] and -8% in assay [3]. The result in assay [5], in assay [6], in assay [7] and in assay [8] was inactive.
As to `COc1ccccc1CNC(=O)C(=O)Nc1c(-c2ccccc2)[nH]c2ccccc12`, the growth inhibition in assay [1] was 91% (active); in assay [4], 99% (active). The values for the inhibition in assay [2] and in assay [3] were 0% and -2%, respectively. The result in assay [5], in assay [6], in assay [7] and in assay [8] was inactive.
For `CN1CC[C@@H](Oc2cc(NC(=O)Nc3ccccc3Br)ccc2Cl)C1`, the growth inhibition in assay [1] was 6%; in assay [4] it was 100% (active). In addition, the figures for the inhibition in assay [2] and in assay [3] were 26% and 0%, respectively. The outcome in assay [5], in assay [6], in assay [7] and in assay [8] was inactive.
Turning to `CCn1cc(CN2C(=O)C(c3ccccc3)(c3ccccc3)N=C2N)cn1`, the figures for the growth inhibition in assay [1] and in assay [4] were 60% (active) and 95% (active), respectively. The inhibition in assay [2] is 7%; in assay [3] it was -2%. Further, the outcome in assay [5], in assay [6], in assay [7] and in assay [8] was inactive.
For `Oc1ccc2nc(NCCCc3ccccc3)nc(NCCCc3ccccc3)c2c1`, the growth inhibition was 93% (active) in assay [1] and 101% (active) in assay [4]. The inhibition is 5% in assay [2] and -3% in assay [3]. The result in assay [5], in assay [6], in assay [7] and in assay [8] was inactive.
With `CC(=O)NC(c1cccs1)c1cc(Cl)c2cccnc2c1O` (stereo not drawn), the growth inhibition is 93% (active) in assay [1] and 94% (active) in assay [4]. The inhibition in assay [2] was 65% (active); in assay [3], -2%. Also, the result in assay [5], in assay [6], in assay [7] and in assay [8] was inactive.
As for `COc1ccc(N2CCN(CCCCNC(=O)c3ccc(NC(=O)c4cc(Cl)cc(Cl)c4)cc3)CC2)c(OC)c1`, the growth inhibition in assay [1] was 84% (active); in assay [4] it was 100% (active). Moreover, the inhibition in assay [2] is 21%; in assay [3], 2%. For the same compound, the outcome in assay [5], in assay [6], in assay [7] and in assay [8] was inactive.
On to `CS(=O)(=O)NCCCNCc1cccc(-c2cccc(-c3nc4ccc(F)cc4[nH]3)c2)c1`, for which the results for the growth inhibition in assay [1] and in assay [4] were 5% and 100% (active), respectively. Also, the figures for the inhibition in assay [2] and in assay [3] were 4% and -13%, respectively. Also, the outcome in assay [5], in assay [6], in assay [7] and in assay [8] was inactive.
On to `O=C(Nc1cccc(CN2CCCN(Cc3ccc4c(c3)OCO4)CC2)c1)c1ccc(Cl)c(Cl)c1`, for which the results for the growth inhibition in assay [1] and in assay [4] were 10% and 92% (active), respectively. Also, the inhibition is 34% in assay [2] and -2% in assay [3]. Further, the result in assay [5], in assay [6], in assay [7] and in assay [8] was inactive.
`COc1ccc2nc3cc(Cl)ccc3c(NCCc3ccccc3)c2c1`: the growth inhibition was 82% (active) in assay [1] and 94% (active) in assay [4]. Further, the inhibition was -1% in assay [2] and 8% in assay [3]. The outcome in assay [5], in assay [6], in assay [7] and in assay [8] was inactive.
Take `CCn1c(SCC(=O)Nc2cc(C(F)(F)F)ccc2Cl)nc2ccccc2c1=O`: the growth inhibition in assay [1] is 95% (active); in assay [4] it was 93% (active). For the same compound, the inhibition in assay [2] is 8%; in assay [3], 3%. Besides, the outcome in assay [5], in assay [6], in assay [7] and in assay [8] was inactive.
As for `O=C(NCc1cccs1)[C@H](Cc1ccccc1)Nc1ccnc(NCCc2ccccc2)n1`, the figures for the growth inhibition in assay [1] and in assay [4] were 59% (active) and 85% (active), respectively. Also, the inhibition in assay [2] is -1%; in assay [3], -2%. Also, the result in assay [5], in assay [6], in assay [7] and in assay [8] was inactive.
On to `O=C(N[C@@H](CC1CCCCC1)C(=O)NC1CCCc2ccccc21)c1ccc(O)c(-c2ccc(Cl)c(Cl)c2)c1` (stereo partly drawn), for which the growth inhibition is 99% (active) in assay [1] and 98% (active) in assay [4]. The inhibition was 1% in assay [2] and -3% in assay [3]. Also, the outcome in assay [5], in assay [6], in assay [7] and in assay [8] was inactive.
